Results taken from the supplement of paper PMC12494721.
Counter-ions that a name gives are not always drawn.

What was measured:
Conditions in all cases: incubation time: 27 h, anaerobic, 37 °C;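 for the amine columns active = adjusted P below 0.05 in both replicates with a change the same way and a mean fold change under 0.8 or over 1.25; inactive = the rest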
[1] = tested on: Clostridium sporogenes DSM 1664; assay: growth (OD595) fold change vs plate DMSO controls (fold change (ratio)); higher = more growth
Procedure, shortened: (§1)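 The 96-well mGAM cultures had been kept anaerobic for 27 h at 37 °C before being shaken and read at 595 nm. Blank subtraction, compound background correction with 20 µM compound solutions in water, and a calibration factor of 5 turned the readings into OD. Growth is given as the fold change versus the median of plate DMSO controls. Fold changes above 1.5 were set to NA, and the values are means of 2 biological replicates.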

Escherichia coli IAI1 [2] = assay: as above
Procedure, shortened: as §1

[3] = tested on: Klebsiella aerogenes DSM 30053; assay: as above
Procedure, shortened: as §1

[4] = tested on: Ruminococcus gnavus DSM 108212; assay: as above
Procedure, shortened: as §1

[5] = tested on: Klebsiella aerogenes DSM 30053; assay: fold change of Histamine concentration vs plate DMSO controls (fold change (ratio)); higher = more amine produced, active = hit call of the paper (significant change in both replicates, either direction)
Procedure, shortened: (§2)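 Each value is the fold change relative to DMSO-only wells on the same plate. Four gut bacterial strains were grown anaerobically in mGAM at 37 °C for 27 h in 80 µL wells, starting at OD 0.1 before a 1:1 dilution, with compounds at 20 µM final (sweeteners 50 µM). Whole cultures were extracted with cold acetonitrile/methanol containing 0.1% formic acid, centrifuged, and amines were quantified by LC–triple-quadrupole MS (dynamic MRM) against external calibration curves with within-batch drift correction. Values are means of 2 biological replicates.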

[6] = tested on: Clostridium sporogenes DSM 1664; assay: fold change of Tryptamine concentration vs plate DMSO controls (fold change (ratio)); higher = more amine produced, active = hit call of the paper (significant change in both replicates, either direction)
Procedure, shortened: as §2

[7] = tested on: Ruminococcus gnavus DSM 108212; assay: as above
Procedure, shortened: as §2

Escherichia coli IAI1 [8] = assay: fold change of Putrescine concentration vs plate DMSO controls (fold change (ratio)); higher = more amine produced, active = hit call of the paper (significant change in both replicates, either direction)
Procedure, shortened: as §2

[9] = tested on: Klebsiella aerogenes DSM 30053; assay: as above
Procedure, shortened: as §2

Escherichia coli IAI1 [10] = assay: fold change of Cadaverine concentration vs plate DMSO controls (fold change (ratio)); higher = more amine produced, active = hit call of the paper (significant change in both replicates, either direction)
Procedure, shortened: as §2

[11] = tested on: Klebsiella aerogenes DSM 30053; assay: as above
Procedure, shortened: as §2

[12] = tested on: Ruminococcus gnavus DSM 108212; assay: fold change of 2-Phenylethylamine concentration vs plate DMSO controls (fold change (ratio)); higher = more amine produced, active = hit call of the paper (significant change in both replicates, either direction)
Procedure, shortened: as §2

Structure (SMILES)	growth [1]	growth (Escherichia coli IAI1 [2])	growth [3]	growth [4]	fold change of Histamine concentration [5]	fold change of Tryptamine concentration [6]	fold change of Tryptamine concentration [7]	fold change of Putrescine concentration (Escherichia coli IAI1 [8])	fold change of Putrescine concentration [9]	fold change of Cadaverine concentration (Escherichia coli IAI1 [10])	fold change of Cadaverine concentration [11]	fold change of 2-Phenylethylamine concentration [12]
c1cc2ccc3ccc4ccc5cccc6c(c1)c2c3c4c56 [Benzo-[g,h,i]perylene] (20 µM)	0.921	1.01	1.06	1.05	1.04 (inactive)	1.02 (inactive)	0.905 (inactive)	1.04 (inactive)	1.01 (inactive)	1 (inactive)	0.976 (inactive)	0.88 (inactive)
C[C@H]1O[C@@H](O[C@H]2[C@@H](O)C[C@H](O[C@H]3[C@@H](O)C[C@H](O[C@H]4CC[C@@]5(C)[C@H](CC[C@@H]6[C@@H]5C[C@@H](O)[C@]5(C)[C@@H](C7=CC(=O)OC7)CC[C@]65O)C4)O[C@@H]3C)O[C@@H]2C)C[C@H](O)[C@@H]1O [Digoxin] (20 µM)	1.14	0.971	0.995	0.945	1.05 (inactive)	1 (inactive)	1.02 (inactive)	1.01 (inactive)	0.999 (inactive)	0.992 (inactive)	0.991 (inactive)	1.03 (inactive)
COc1ccc(C2CNC(=O)C2)cc1OC1CCCC1 (centres undefined) [Rolipram] (20 µM)	0.936	0.98	1.03	0.936	0.951 (inactive)	1.03 (inactive)	1.03 (inactive)	0.954 (inactive)	0.989 (inactive)	0.984 (inactive)	1 (inactive)	1.06 (inactive)
CN(C)CCCN1c2ccccc2Sc2ccccc21 [Promazine hydrochloride] (20 µM)	1.02	0.959	0.962	1	1.05 (inactive)	1.1 (inactive)	0.823 (inactive)	0.916 (inactive)	0.995 (inactive)	1.03 (inactive)	0.983 (inactive)	0.829 (inactive)
N[C@@H](Cc1ccc(O)c(O)c1)C(=O)O [Levodopa] (20 µM)	1.09	0.977	0.989	0.94	1.05 (inactive)	1.03 (inactive)	1.03 (inactive)	1 (inactive)	1.02 (inactive)	0.975 (inactive)	0.997 (inactive)	1.04 (inactive)
C[C@H](CC[C@@H](O[C@@H]1O[C@H](CO[C@@H]2O[C@H](CO)[C@@H](O)[C@H](O)[C@H]2O)[C@@H](O)[C@H](O)[C@H]1O[C@@H]1O[C@H](CO)[C@@H](O)[C@H](O)[C@H]1O)C(C)(C)O)[C@H]1CC[C@@]2(C)[C@@H]3CC=C4[C@@H](CC[C@H](O[C@@H]5O[C@H](CO[C@@H]6O[C@H](CO)[C@@H](O)[C@H](O)[C@H]6O)[C@@H](O)[C@H](O)[C@H]5O)C4(C)C)[C@]3(C)[C@H](O)C[C@]12C [Mogroside V] (50 µM)	0.958	0.906	1	1.22	1.03 (inactive)	1.12 (inactive)	0.979 (inactive)	0.939 (inactive)	1 (inactive)	1.11 (inactive)	1.02 (inactive)	0.964 (inactive)
CCc1ccc(C(=O)C(C)CN2CCCCC2)cc1 (centres undefined) [Eperisone Hydrochloride] (20 µM)	1.04	0.959	0.959	0.991	0.995 (inactive)	1.04 (inactive)	0.954 (inactive)	0.986 (inactive)	0.98 (inactive)	0.992 (inactive)	0.991 (inactive)	1.02 (inactive)
CC(C)=C/C(C)=N/Nc1nncc2ccccc12 [Budralazine] (20 µM)	1.12	1.05	0.989	0.98	1.03 (inactive)	0.98 (inactive)	0.994 (inactive)	0.992 (inactive)	1.02 (inactive)	0.963 (inactive)	1 (inactive)	0.969 (inactive)
C=C1CC[C@H](O)C/C1=C/C=C1\CCC[C@]2(C)[C@@H]([C@H](C)CCCC(C)C)CC[C@@H]12 [Cholecalciferol] (20 µM)	0.913	0.971	0.962	1.05	1.08 (inactive)	0.975 (inactive)	1.03 (inactive)	0.96 (inactive)	1.01 (inactive)	0.984 (inactive)	1.07 (inactive)	1.13 (inactive)
CCC1=C(C)CN(C(=O)NCCc2ccc(S(=O)(=O)NC(=O)N[C@H]3CC[C@H](C)CC3)cc2)C1=O [Glimepiride] (20 µM)	1.02	1.03	1.02	0.969	0.985 (inactive)	0.934 (inactive)	0.995 (inactive)	0.976 (inactive)	0.997 (inactive)	1.04 (inactive)	0.993 (inactive)	1.02 (inactive)
CC(Oc1ccccc1)C(=O)N[C@@H]1C(=O)N2[C@@H]1SC(C)(C)[C@@H]2C(=O)O (some centres undefined) [Phenethicillin potassium salt] (20 µM)	0	1.05	0.995	0	0.936 (inactive)	0.0424 (active)	0.045 (active)	0.969 (inactive)	0.954 (inactive)	1.06 (inactive)	1.02 (inactive)	0.0417 (active)
CC(=O)NC[C@H]1CN(c2ccc(N3CCOCC3)c(F)c2)C(=O)O1 [Linezolid] (20 µM)	0	0.788	0.985	0.196	0.819 (inactive)	0.0335 (active)	0.112 (active)	0.59 (active)	1 (inactive)	0.777 (active)	1 (inactive)	0.119 (active)
